We go through 20 compounds from ChEMBL document CHEMBL3988442, “University of Dundee, Small-Polar-MMV Screening Library” (2021).

For the test, the target named is AMP-activated protein kinase, AMPK (Homo sapiens) (UniProt P54646+O43741+P54619+Q9UGJ0+Q9Y478+Q13131+Q9UGI9). The test is described as follows: AMP-dependent Kinase enzyme assay. An in vitro enzyme assay that detects ADP turnover that is directly proportional to AMPK activity. This uses naive AMPK that is activated during the assay with MK-8722. As to conditions: 30 µM. The arrangement: scale not given: direction of the effect not stated beside the values. The class given is functional.
For `O=C(CC1CCc2ccccc21)NC1(C(=O)O)CCCC1` (stereo not given), the Percent Effect was -6.64%.

With `CCCn1nnnc1COC(=O)C1COc2ccc(Cl)cc2C1` (stereo not given), the Percent Effect worked out at 19.7%.

Consider `NCC(CO)Cc1ccc(OC(F)(F)F)cc1` (stereo not given), for which the Percent Effect was -4.6%.

On to `CCC(C(=O)NCCc1nc(C)cc(C(F)(F)F)n1)n1cccn1` (stereo not given), for which the Percent Effect was -8.03%.

Take `Cc1ccnc(C2COCCN2C)n1` (stereo not given): the Percent Effect came to 26%.

Regarding `NC(=O)COc1cccc(Cn2cccn2)c1`, the Percent Effect was -6.59%.

As to `Cc1nc(NC(=O)C(C)N(C)Cc2ccc3c(c2)OCO3)sc1C` (stereo not given), the Percent Effect was 6%.

Regarding `Cc1nn(CC(=O)NCC2(C(N)=O)CCOCC2)c(C)c1Cl`, the Percent Effect was 2.14%.

`Cn1ncc2c(NC3CCC3)nc(-c3ccncc3)nc21`: the Percent Effect was found to be 87.5%.

`CCc1oc(C(=O)NC(C)c2ncn[nH]2)cc1CN1CCCC1` (stereo not given): the Percent Effect is -1.83%.

Regarding `CC(C)c1cc(C(=O)NCC2CCCN(c3ncccn3)C2)n(C)n1` (stereo not given), the Percent Effect came out at 5.97%.

As to `COC(=O)C1CN(Cc2ccn(-c3ccc(F)cc3)n2)CCO1` (stereo not given), the Percent Effect was -6.99%.

`N#Cc1cc(S(N)(=O)=O)ccc1N1CCN(c2ccccc2)CC1`: the Percent Effect was 10.8%.

Consider `Cc1nccn1CCN(C)C(=O)c1cn(CC2CCCCC2)nn1`, for which the Percent Effect is 9.45%.

In the case of `CCc1nc(C)c(CC(=O)N2CCC3(CC2)OCCCC3OC)c(=O)[nH]1` (stereo not given), the Percent Effect was -123%.

Consider `CCn1ncnc1C1CC(=O)NCc2nc(N3CCCC3)sc21` (stereo not given), for which the Percent Effect is -10.2%.

As to `CC(=O)N[C@@H]1CN(C(=O)c2cccc(C(F)(F)F)c2)C[C@H]1O`, the Percent Effect was 5.07%.

Consider `CCCc1nc(NC2(COC)CCCC2)c2cnn(C)c2n1`, for which the Percent Effect was 7.33%.

With `CCS(=O)(=O)NCC(=O)N1CCC(c2cc3ccccc3[nH]2)CC1`, the Percent Effect was found to be 6.95%.

Regarding `CCN1CCC(CC(=O)NCCc2nc(C)cc(C)n2)CC1`, the Percent Effect is 1.66%.
